Shiga toxin inh – Shiga toxin inhibition | Vero cells, Shiga toxin protein synthesis inhibition reporter | inhibition, % at 38.7 µM | 290,000 tested, 9.2% active | AID 2315; in the data active = inhibition mostly above about 28%, no sharp cut-off; inactive = mostly below about 43%; also: 0% is about no effect
Pf growth 48h – P. falciparum growth inhibition at 48 hours (one generation); P. falciparum luciferase growth in erythrocytes, 48 h; Potency, µM (series often up to 28.7 µM), for the others: top-dose activity change, negative = inhibition, most hits filed as inhibitors; 310,000 tested, 5.9% active; AID 504832; also: potency is read from the fitted curve at half-maximal effect; % is scaled to controls: 0 for no effect and ±100 for the full control effect
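Luciferase-expressing P. falciparum in infected erythrocytes (2% hematocrit, 0.1% parasitemia final) in RPMI 1640/0.5% Albumax were exposed to compound for 48 hours at 37 C, 5% CO2; growth read as luminescence.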
NS1 function inh – inhibitors of influenza NS1 protein function; 270,000 tested, 0.4% active; Potency, µM (top dose mostly 46.1 µM), for the others: at the highest dose activity, positive = more growth; AID 2326; calls by dose curve; also: potency is read from the fitted curve at half-maximal effect; actives are rising curves; nearly all actives have a fitted effect of over 50% in size
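Read-out: OD600 growth recovery of NS1-expressing budding yeast. Cells grown overnight at 30C in -URA glucose medium, washed, resuspended and diluted 1:100 in 2% galactose assay medium, pH 6.0. Same strain lacking NS1 served as positive control.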
Cycloheximide cs – counter-screen for Shiga toxin inhibitors: cycloheximide protein synthesis inhibition | cell reporter, cycloheximide protein synthesis inhibition counterscreen | max response, % | 300,000 tested, 12% active; in the data active = max response mostly above about 13%, no sharp cut-off; inactive = mostly below about 14%; also: read at 38.3 µM for the half of the compounds with a filed dose; 0% is about no effect
Pf growth 96h – P. falciparum growth inhibition at 96 hours. Potency, µM (titrated, usually from 28.7 µM), for inactives: at the top dose activity change, negative = inhibition, usual class: inhibitors. 320,000 tested, 6.9% active. P. falciparum luciferase reporter growth, 96 h; also: potency is read from the fitted curve at half-maximal effect; % is scaled to controls: 0 for no effect and ±100 for the full control effect
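Cell-based qHTS: luciferase-tagged P. falciparum in erythrocytes (2% hematocrit, 0.05% parasitemia final) incubated with compounds for 96 hours, 37 C, 5% CO2; luciferase detection reagent then added and luminescence measured.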
* = called active by the depositor; i = inactive; u = inconclusive; x = no result shown; [ ] = another dose, or the depositor's remark. Hits are enriched below; roughly 21% of the tested compounds scored in any of these assays. Unless noted, calls follow the shape of the dose curve; as a rule, active = well fitted inhibition curve with a large enough effect; inconclusive = small, poorly fitted or top-dose-only effect, or another doubt; inactive = no such curve, though single readings can be large or run the other way.

SMILES | Shiga toxin inh | Pf growth 48h | NS1 function inh | Cycloheximide cs | Pf growth 96h
CCn1cc(Br)c(C(=O)Nc2nccs2)n1 | 72.8* | 24.4% | 2.2% | 26.8* | 23.3%
COc1ccc(CNS(=O)(=O)CCNC(=O)c2ccc3c(c2)OCO3)cc1 | x | 32.0% | x | x | 15.2%
COc1ccc(-c2c(NC(=O)c3ccco3)n(C)c3ccccc3c2=O)cc1 | 10.1 | 20.2% | -9.3% | -0.4 | x
Cc1nc(NC(=O)c2ccc(Br)o2)sc1C | 62.9* | x | -62.3% | 44.8* | 188.4%
Cc1ccc(C(=O)/C=C\C(=O)c2ccc(C)cc2)cc1 | 4.8 | 17.6% | -52.9% | -1.8 | -9.4%
Cn1nc(C(=O)Nc2cccc(S(=O)(=O)N3CCCCC3)c2)c2ccccc2c1=O | x | u | x | x | 9.28µM*
O=C1c2oc3ccc(F)cc3c(=O)c2C(c2cccc(O)c2)N1CCCN1CCOCC1 (stereo not drawn) | -12.3 | 24.6% | -4.9% | -2.4 | 10.4µM*
NC(=O)c1ccccc1OCC(=O)N1CCCc2ccccc21 | 74.3* | 10.4% | 7.9% | 25.6* | 9.1%
CN(CCc1ccccn1)C1CCCN(S(=O)(=O)c2ccccc2)C1 (stereo not drawn) | -4.1 | 2.5% | -12.0% | -2.1 | 78.4%
Cc1ccccc1NS(=O)(=O)c1ccc(NS(=O)(=O)c2cccs2)cc1 | -6.7 | 9.5% | 14.5% | 2.1 | 3.3%
CN1C(=O)C2(OCCCO2)c2ccccc21 | -1.4 | -16.9% | -20.8% | 1.4 | 0.0%
Fc1ccc(Oc2nnnn2-c2ccccc2)cc1 | 1.9 | 11.2% | 1.8% | -0.4 | 35.3%
Cc1ccc(C)c(-n2sc3ccc(F)cc3c2=O)c1 | x | 2.08µM* | x | x | 1.47µM*
Oc1ccccc1/C=N/NP(=S)(c1ccccc1)c1ccccc1 | 23.3 | u | x | 14.2 | u
Cc1ccc(NC(=O)CC(C)S(=O)(=O)c2ccc3c(c2)NC(=O)CO3)c(Cl)c1 (stereo not drawn) | 3.2 | -3.7% | 11.9% | 0.7 | 42.2%
Cc1cccc(-n2c(C)c(-c3ccccc3)[nH]c2=S)c1 | 4.4 | u | -8.4% | 2.8 | 9.28µM*
CC(=O)NS(=O)(=O)c1ccc(NC(=O)c2cccc(S(=O)(=O)N3CCc4ccccc43)c2)cc1 | -6.7 | 0.0% | 2.9% | -3.4 | -7.5%
O=C(OCC#CCSc1nnc(-c2cccc3ccccc23)s1)c1cccs1 | x | -11.9% | x | x | 7.8%
CCCc1[nH]nc2c1C(c1cccc(OC)c1)C(C#N)=C(N)O2 (stereo not drawn) | 3.4 | -8.1% | 2.1% | -2.2 | 80.7%
COc1ccc(C(=O)NC2CC2)cc1OC1CCN(Cc2cc(C)cc(C)c2)CC1 | -5.6 | u | 2.3% | -1.6 | -21.5%
O=C(c1cc2ccccc2o1)N1CCCCCC1 | 61.9* | 38.9% | -5.1% | 45.5* | 17.1%[5.75 µM]
Cc1cc(Cl)cc(Cl)c1OCCCCN(C)C | -16.9 | u | -5.2% | 47.2* | 7.9%
CC(=O)c1ccc(NC(=O)c2ccc(N3CCCC3=O)cc2)cc1 | x | -3.1% | x | x | 1.6%
CCOc1ccc(NCc2nc3ccccc3n2CCOc2ccccc2)cc1 | 60.9* | 79.1% | 17.7% | 37.7* | 6.57µM*
Cc1ccc(C(=O)Nc2ccc3c(c2)OCCO3)c(Cl)c1 | 4.4 | 154.3% | -16.7% | -1.7 | 31.7%
SMILES | Shiga toxin inh | Pf growth 48h | NS1 function inh | Cycloheximide cs | Pf growth 96h
Cc1cc(F)c(Nc2ncnc3cc(OCc4ccccc4)ccc23)cc1O | 17.0 | x | x | 3.5 | x
O=C(OCc1cc(=O)n2ccsc2n1)c1ccc(O)cc1O | x | 239.0% | x | x | 190.6%
Cc1onc(-c2ccccc2Cl)c1C(=O)O/N=C(\N)c1ccccc1 | 19.0 | u | -20.9% | 23.1* | 16.9%
CC(C)CCCCCCc1ccc(O)cc1 | x | -19.4% | x | x | -13.5%
CC(/C=C/c1ccco1)=N\NC(=O)CNc1ccc2ccccc2c1 | 16.1 | 30.3% | x | 9.3 | u
CC1(C)Cc2nc3sc4c(NCCO)ncnc4c3cc2CS1 | 26.1 | u | 3.0% | 20.4* | u
CN(C)C(=O)CSc1nc2ccc(C(=O)c3ccccc3)cc2[nH]1 | x | 18.8% | -12.3% | 23.3* | u
C=CCSc1nnc2c(n1)OC(c1cccnc1)Nc1ccccc1-2 (stereo not drawn) | 128.4* | 10.6% | -5.9% | 26.6* | -75.5%
CN(Cc1ccccc1)C1=CC(=[N+]2CCCC2)CC(C)(C)C1 | 2.8 | 0.928µM* | 2.2% | -2.7 | 0.586µM*
COc1ccc(OC)c(/C=c2\sc3nc(-c4cccs4)nn3c2=O)c1 | -3.4 | 3.4% | -1.6% | -3.4 | 0.0%
C/C(=N\NC=O)c1ccncc1 | -4.1 | 33.4% | x | 2.5 | 62.8%
Cc1[nH]c2ccccc2c1C(=O)C(=O)NCC1CCCO1 (stereo not drawn) | -13.4 | -28.7% | x | 7.4 | 23.9%
Cc1ccc(S(=O)(=O)N2CC(O)CC2C(=O)OCc2nc3sc(C)c(C)c3c(=O)[nH]2)cc1 (stereo not drawn) | -2.1 | 11.7µM* | 18.6% | -4.0 | 13.1µM*
CN1CCN(c2ccc(-c3cc(O)c4ncccc4c3)cc2)CC1 | x | 2.62µM* | x | x | 2.62µM*
C=CCn1cccc(C(=O)Nc2cc(OC)c(OC)c(OC)c2)c1=O | -2.6 | u | x | 1.9 | u
CCN(C(=O)c1cc2cc(OC)ccc2oc1=O)c1ccccc1 | 21.6 | -13.0% | -20.9% | 7.4 | -4.7%
O=C(/C=C/c1ccc(O)c(O)c1)NC(=O)c1ccccc1O | 23.5 | 73.0% | 5.4% | 14.8 | 150.5%
CN(Cc1ccccc1)C(=O)COC(=O)c1cc(S(=O)(=O)N(C)C)ccc1N1CCCC1 | x | 9.28µM* | x | x | 11.7µM*
C=CCc1ccc(OCCCOc2ccc(C(=O)O)cc2)c(OC)c1 | 44.9 | 46.0% | -1.2% | 16.4 | -3.2%
CCOc1ccc(C2Sc3ccccc3NC3=C2C(=O)OC3)cc1 (stereo not drawn) | 27.0 | -7.4% | -4.1% | 22.9* | u
Cc1nc(-c2cccc(NC(=O)C3CCCCC3)c2)cs1 | 35.7* | -0.8% | -8.4% | 9.1 | u
Cc1cccc(N/C=C/C(=O)c2ccc(Cl)cc2)c1 | 87.6* | 202.8% | -3.9% | 34.5* | 428.8%
Cc1cc(Cl)ccc1OCCCC(=O)N1CCCc2ccccc21 | -6.3 | x | -4.4% | 6.1 | u
CCOC(=O)C1CCN(c2cc3c(cc2NC(=O)c2ccc(F)cc2)n(C)c(=O)n3C)CC1 | -1.0 | 11.7µM* | 9.3% | -4.1 | -25.0%
CCN(CC)S(=O)(=O)c1cccc(NC(=O)CC2CCCC2)c1 | 22.8 | -0.8% | -3.0% | -3.4 | -18.5%
CCN1CCCC1CNC(=O)CCNC(=O)c1cc(OC)c(OC)c(OC)c1 (stereo not drawn) | -22.6 | -21.2% | -4.2% | 1.8 | 2.62µM*
O=C(Nc1nc(-c2ccccc2)cs1)c1ccc2c(c1)S(=O)(=O)c1ccccc1C2=O | -15.6 | 20.5% | -0.3% | -1.9 | 32.8%

Assay outcomes: PubChem BioAssay, National Center for Advancing Translational Sciences (NCATS)
